Screens as filed in PubChem.
HEK cytotox: Cytotoxic Profiling in HEK 293 Cell Line of Diverse Libraries Using Quantitative High-Throughput Screening; hit rate 6.6% among 94,000; Potency, µM (doses to about 115 µM), for inactives: at the top dose activity change, negative = cytotoxicity, usual class: inhibitors; HEK 293 viability, ATP luminescence (CellTiter-Glo), 48-72 h; also: % is scaled to controls: 0 for no effect and ±100 for the full control effect; nearly all actives have a fitted effect of over 60% in size
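Cytotoxicity was scored by loss of ATP-coupled luminescence (CellTiter-Glo) in HEK 293 cells. Compound treatment ran 48 or 72 hr at 37 degree Celsius, 5% CO2, 95% humidity.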
Luciferase inh: Firefly luciferase inhibition profiling of diverse chemical library using quantitative high-throughput screening; Luciferin 4-monooxygenase (Photinus pyralis), P08659; purified P. pyralis luciferase, luminescence, biochemical; Potency, µM (titrated, usually from 115 µM), most hits filed as inhibitors; hit rate 2.5% among 76,000; AID 1347043, 2019; also: % is scaled to controls: 0 for no effect and ±100 for the full control effect; nearly all actives have a fitted effect of over 65% in size
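Biochemical qHTS: compound (6-point titration) added to 10uM D-luciferin plus 10uM ATP in Tris acetate pH 7.5 buffer with Mg, Tween-20 and BSA, then purified enzyme at 10nM; light output imaged.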
NPR1 antag: Natriuretic polypeptide receptor (hNpr1) antagonism - Primary qHTS; HEK293 hNpr1 GloSensor cGMP, ANP-stimulated luminescence; Atrial natriuretic peptide receptor 1 (Homo sapiens), P16066; Potency, µM (top dose mostly 46.3 µM), inactives show at the highest dose activity change, negative = inhibition, hits mostly inhibitors; AID 1347048, 2019; hit rate 1.6% among 76,000; calls by dose curve; also: % is scaled to controls: 0 for no effect and ±100 for the full control effect; nearly all actives have a fitted effect of over 60% in size
Target sequence (P16066 whole entry, looked up): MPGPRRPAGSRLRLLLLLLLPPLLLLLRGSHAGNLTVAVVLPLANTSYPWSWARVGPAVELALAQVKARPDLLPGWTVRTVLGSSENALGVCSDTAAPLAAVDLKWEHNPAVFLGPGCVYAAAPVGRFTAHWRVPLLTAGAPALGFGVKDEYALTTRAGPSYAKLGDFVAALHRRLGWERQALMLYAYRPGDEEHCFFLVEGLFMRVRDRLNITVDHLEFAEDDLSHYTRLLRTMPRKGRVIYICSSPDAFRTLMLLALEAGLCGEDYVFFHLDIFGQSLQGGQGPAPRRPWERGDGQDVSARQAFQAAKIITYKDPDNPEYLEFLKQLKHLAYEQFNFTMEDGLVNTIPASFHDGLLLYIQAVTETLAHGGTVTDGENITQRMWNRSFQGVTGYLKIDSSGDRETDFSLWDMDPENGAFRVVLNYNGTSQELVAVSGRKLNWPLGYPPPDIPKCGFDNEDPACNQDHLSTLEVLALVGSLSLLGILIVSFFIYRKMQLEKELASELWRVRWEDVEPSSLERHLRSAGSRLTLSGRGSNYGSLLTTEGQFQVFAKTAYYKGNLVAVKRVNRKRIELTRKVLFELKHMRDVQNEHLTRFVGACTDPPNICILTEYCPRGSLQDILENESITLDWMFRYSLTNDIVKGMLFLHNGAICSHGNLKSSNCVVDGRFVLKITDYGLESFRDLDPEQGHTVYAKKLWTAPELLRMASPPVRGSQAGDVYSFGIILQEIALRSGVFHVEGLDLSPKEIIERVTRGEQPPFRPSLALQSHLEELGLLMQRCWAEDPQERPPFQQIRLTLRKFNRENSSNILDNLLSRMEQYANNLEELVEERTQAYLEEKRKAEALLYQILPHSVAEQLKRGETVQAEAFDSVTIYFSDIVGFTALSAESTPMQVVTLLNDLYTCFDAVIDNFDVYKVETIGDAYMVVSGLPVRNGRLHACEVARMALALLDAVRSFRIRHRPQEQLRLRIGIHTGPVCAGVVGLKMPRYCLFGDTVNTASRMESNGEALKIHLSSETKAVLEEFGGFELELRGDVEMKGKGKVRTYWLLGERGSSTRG
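Compound pre-incubated 30 min at room temperature on GloSensor-loaded HEK293 cells stably carrying hNpr1 and the pGS-40F cGMP biosensor. Stimulation uses hNppA at 0.1 nM final; luminescence is taken at baseline and 20 min post-agonist.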
3T3 cytotox: Cytotoxic Profiling in NIH 3T3 Cell Line of Diverse Libraries Using Quantitative High-Throughput Screening; NIH 3T3 viability, CellTiter-Glo ATP luminescence, 48-72 h; Potency, µM (series often up to 96.7 µM), without a hit: at the top dose activity change, negative = cytotoxicity, usual class: inhibitors; hit rate 4.3% among 94,000; AID 1345082, 2018; also: % is scaled to controls: 0 for no effect and ±100 for the full control effect; nearly all actives have a fitted effect of over 55% in size
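NIH 3T3 cells at 400 cells/well received 23 nL of compound by pintool and were incubated 48 or 72 h at 37 °C. Viability was read as ATP-coupled CellTiter-Glo luminescence.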
Npr1 antag conf: Natriuretic polypeptide receptor (hNpr1) antagonism - Confirmation; shares compounds with NPR1 antag; HEK293 hNpr1 cGMP GloSensor luminescence, ANP-stimulated; Potency, µM (highest dose often 57.6 µM), for the others: at the highest dose activity change, negative = inhibition, actives largely listed as inhibitors; hit rate 76% among 1,400; calls by dose curve; also: nearly all actives have a fitted effect of over 70% in size
Npr2 selectivity: Natriuretic polypeptide receptor (hNpr2) antagonism - Subtype selectivity assay. shares compounds with NPR1 antag. HEK293 hNpr2 GloSensor cGMP luminescence, CNP-stimulated. Potency, µM (doses to about 57.6 µM), inactives show top-dose activity change, negative = inhibition, hits mostly inhibitors. hit rate 67% among 1,400. AID 1347046, 2019; calls by dose curve; also: nearly all actives have a fitted effect of over 70% in size
FLuc counter: Natriuretic polypeptide receptor (hNpr1) antagonism - Confirmation firefly luciferase (FLuc) inhibition counterscreen; hit rate 0.7% among 1,400; Potency, µM (top dose mostly 57.6 µM), without a hit: top-dose activity change, negative = inhibition, most hits filed as inhibitors; AID 1347047, 2019; purified FLuc enzyme, luminescence, Km substrate; shares compounds with NPR1 antag; also: 0% is about no effect
GloSensor ctrl: Natriuretic polypeptide receptor (hNpr1) antagonism - Counterscreen GloSensor control cell line. HEK293 GloSensor cGMP, SNP-stimulated, luminescence. shares compounds with NPR1 antag. Potency, µM (top dose mostly 57.6 µM), for the others: at the top dose activity change, negative = inhibition, hits mostly inhibitors. hit rate 69% among 1,400; calls by dose curve; also: % is scaled to controls: 0 for no effect and ±100 for the full control effect; nearly all actives have a fitted effect of over 70% in size
The depositor's hits bear a star; i = inactive; ? = inconclusive; nt = not tested or not shown; [ ] = dose if it differs, or a comment. An excerpt weighted towards active compounds, which were near 11% of everything screened. Unless noted, calls follow the shape of the dose curve; as a rule, active = well fitted curve in the direction sought with a large enough effect; inconclusive = small, poorly fitted or top-dose-only effect, or another doubt; inactive = no such curve, though single readings can be large; an effect the other way counts as inactive or inconclusive. Potency is read from the fitted curve at half-maximal effect.

SMILES	HEK cytotox	Luciferase inh	NPR1 antag	3T3 cytotox	Npr1 antag conf	Npr2 selectivity	FLuc counter	GloSensor ctrl
CC1Oc2ccc(NC(=O)Cc3ccc(F)cc3)cc2CN(CCc2ccc(F)cc2)C1=O (stereo unspecified)	?	i	-8.8%	?	nt	nt	nt	nt
Cc1ccccc1CN1CCc2nc(C(=O)NCc3ccncc3)oc2CC1	?	i	22.4µM*	?	31.4µM*	31.4µM*	-1.8%[86.2 µM]	25µM*
Cc1ccc(S(=O)(=O)N2CCC(n3cnnc3-c3ccccc3)CC2)c(C)c1	?	i	-29.4%	?	?	?	6.1%	-21.3%
CC1(COc2cccnc2)COc2ccc(C(=O)N3CCN(c4ccccn4)CC3)cc2N1 (stereo unspecified)	?	i	6.31µM*	?	6.85µM*	7.69µM*	1.9%	5.44µM*
COc1cccc(C(=O)N2CCCC(C(=O)N3CCC(N4Cc5cccn5C4=O)CC3)C2)c1 (stereo unspecified)	?	nt	nt	-14.3%	nt	nt	nt	nt
Cc1ccc(-c2noc([C@@H]3C[C@H](NC(=O)CC(C)(C)C)CN3C)n2)cc1	89.1µM*	i	35.5µM*	?	?	?	-25.3%[86.2 µM]	?
COCCN1CCC(C(=O)N2CCn3nc(Cc4ccccc4)cc3C2)C1 (stereo unspecified)	?	i	5.5%	-0.1%	nt	nt	nt	nt
CN(CCc1noc(C2CC2)n1)C(=O)C1CC(=O)N(C(C)(C)C)C1 (stereo unspecified)	-16.3%	i	3.0%	0.6%	nt	nt	nt	nt
O=C(CCC1CCCC1)NCCc1noc(-c2ccccc2)n1	79.4µM*	i	?	?	?	-25.4%	0.9%	-10.0%
Cc1ccc(Cl)cc1NC(=O)c1cnc(-c2ccccc2)nc1-c1ccncc1	-31.1%	i	?	?	?	?	39.1%	-23.8%
O=C(NCc1ccccc1F)c1nc2sccn2c1-c1cccc(C(F)(F)F)c1	-9.3%	nt	nt	-24.0%	nt	nt	nt	nt
COc1ccc(OCC2(C)COc3ccc(C(=O)Nc4ccc(OC)nc4)cc3N2)cc1 (stereo unspecified)	56.2µM*	i	35.5µM*	?	35.3µM*	39.6µM*	-11.8%[86.2 µM]	35.3µM*
CN1CCN(c2cc(=O)c3ccnc(-c4cccc(CO)c4)c3o2)CC1	-6.5%[172 µM]	i	-3.5%[70.6 µM]	?	nt	nt	nt	nt
Cc1nn2c(c1-c1ccccc1C(C)C)N(Cc1cccc(C(=O)O)c1)CCC2	56.2µM*	i	?	44.7µM*	?	-22.4%[86.2 µM]	-2.3%[86.2 µM]	-23.2%[86.2 µM]
CCOc1ccc(C(=O)N2CCC(Cc3nc(-c4ccc(F)cc4)no3)CC2)cc1OCC	?	i	3.98µM*	39.8µM*	3.85µM*	6.11µM*	2.5%	4.85µM*
CC(C)N1CCC2(CC1)CN(C(=O)Cc1cccc(F)c1)Cc1ccccc1O2	?	i	-1.3%	?	nt	nt	nt	nt
O=C(CCc1ccccc1)N1CCC(Cc2nc(-c3ccc(F)cc3)no2)CC1	44.7µM*	i	5.01µM*	?	6.11µM*	7.69µM*	1.2%	5.44µM*
CCc1noc(-c2ccn3c(CNC(=O)c4cccnc4)nnc3c2)n1	-5.1%	i	3.4%	-9.0%	nt	nt	nt	nt
O=C(CN1CCCc2nc(-c3ccccc3)ncc2C1=O)NCCc1c[nH]c2ccccc12	?	i	10µM*	?	27.3µM*	?	-9.7%	21.7µM*
O=C1c2c(nc(CNCc3cccc(Cl)c3)n2Cc2ccccc2)NCCN1CCOc1ccccc1	?	i	-28.8%	?	?	?	1.9%	?
CC(C)c1nncn1C1CCN(S(=O)(=O)c2cccc(Cl)c2)CC1	-20.8%	i	?	-24.2%	?	?	0.1%	24.3µM*
O=C(COc1ccccc1)N1CC(Oc2ccc(-c3noc(C4CCOCC4)n3)cc2)C1	?	i	?	-29.7%	nt	nt	nt	nt
O=[N+]([O-])c1cccc(-c2noc([C@@H]3C[C@@H](O)CN3Cc3cccs3)n2)c1	?	?	4.4%[70.6 µM]	?	nt	nt	nt	nt
CN1CC2(CCCN(CC3CC3)C2)c2cc(C(=O)Nc3ccn(C)n3)ccc21 (stereo unspecified)	?	i	2.0%[70.6 µM]	-13.4%[138 µM]	nt	nt	nt	nt
COC(=O)[C@@H]1Cc2ncn(Cc3ccc(Cl)cc3)c2CN1Cc1cccc(C#N)c1	63.1µM*	i	?	?	?	?	-0.6%[86.2 µM]	?
SMILES	HEK cytotox	Luciferase inh	NPR1 antag	3T3 cytotox	Npr1 antag conf	Npr2 selectivity	FLuc counter	GloSensor ctrl
COc1ccc(CN2CCCC3(Cc4ccccc4CNC3=O)C2)cc1F (stereo unspecified)	-21.3%	nt	nt	?	nt	nt	nt	nt
CN(C)C(=O)N1C2CCC1CN(c1ccc(C(F)(F)F)cc1)C2	?	nt	nt	?	24.1µM*	19.1µM*	0.7%	15.2µM*
O=C1CC(c2ccccc2)N(C(=O)CNC(=O)c2cc3ccccc3[nH]2)CCCCCCN1 (stereo unspecified)	?	i	-3.3%	-1.9%	nt	nt	nt	nt
Cc1ccc(C(=O)N2CCCCCCNC(=O)[C@@H]3C[C@@H](c4nc(-c5cnccn5)no4)C[C@@H]32)s1	-13.6%	i	-0.4%	-22.7%	nt	nt	nt	nt
Cn1ccc2c(C(=O)NCC3CCOCC3)nc(-c3cccc(N4CCOCC4)c3)cc21	?	i	0.1%[70.6 µM]	?	nt	nt	nt	nt
COc1ccc(S(=O)(=O)NC[C@H]2Cn3c(-c4ccc(Cl)cc4)cnc3CO2)cc1	89.1µM*	i	?	79.4µM*	?	?	-20.1%[86.2 µM]	-16.2%[86.2 µM]
Cc1cc(=O)n(CC(=O)Nc2ccc(Cl)cc2F)c(N(C)Cc2ccccc2)n1	?	i	12.6µM*	-33.0%	24.3µM*	?	3.0%	?
